# Measured values taken from PubChem BioAssay AID651906 (Vanderbilt Specialized Chemistry Center, 2012).
# Activity calls are given as the source filed them. No rule for the calls is given here.
# Molecular target: Protein deacetylase HDAC6 (Homo sapiens) (UniProt Q9UBN7)
# Test: HDAC6 deacetylase inhibition, profiling panel, selectivity assay for E-cadherin restoration project, biochemical, human (AID 651906)
# Chain of Protein deacetylase HDAC6 (Homo sapiens) (Q9UBN7 whole entry, looked up): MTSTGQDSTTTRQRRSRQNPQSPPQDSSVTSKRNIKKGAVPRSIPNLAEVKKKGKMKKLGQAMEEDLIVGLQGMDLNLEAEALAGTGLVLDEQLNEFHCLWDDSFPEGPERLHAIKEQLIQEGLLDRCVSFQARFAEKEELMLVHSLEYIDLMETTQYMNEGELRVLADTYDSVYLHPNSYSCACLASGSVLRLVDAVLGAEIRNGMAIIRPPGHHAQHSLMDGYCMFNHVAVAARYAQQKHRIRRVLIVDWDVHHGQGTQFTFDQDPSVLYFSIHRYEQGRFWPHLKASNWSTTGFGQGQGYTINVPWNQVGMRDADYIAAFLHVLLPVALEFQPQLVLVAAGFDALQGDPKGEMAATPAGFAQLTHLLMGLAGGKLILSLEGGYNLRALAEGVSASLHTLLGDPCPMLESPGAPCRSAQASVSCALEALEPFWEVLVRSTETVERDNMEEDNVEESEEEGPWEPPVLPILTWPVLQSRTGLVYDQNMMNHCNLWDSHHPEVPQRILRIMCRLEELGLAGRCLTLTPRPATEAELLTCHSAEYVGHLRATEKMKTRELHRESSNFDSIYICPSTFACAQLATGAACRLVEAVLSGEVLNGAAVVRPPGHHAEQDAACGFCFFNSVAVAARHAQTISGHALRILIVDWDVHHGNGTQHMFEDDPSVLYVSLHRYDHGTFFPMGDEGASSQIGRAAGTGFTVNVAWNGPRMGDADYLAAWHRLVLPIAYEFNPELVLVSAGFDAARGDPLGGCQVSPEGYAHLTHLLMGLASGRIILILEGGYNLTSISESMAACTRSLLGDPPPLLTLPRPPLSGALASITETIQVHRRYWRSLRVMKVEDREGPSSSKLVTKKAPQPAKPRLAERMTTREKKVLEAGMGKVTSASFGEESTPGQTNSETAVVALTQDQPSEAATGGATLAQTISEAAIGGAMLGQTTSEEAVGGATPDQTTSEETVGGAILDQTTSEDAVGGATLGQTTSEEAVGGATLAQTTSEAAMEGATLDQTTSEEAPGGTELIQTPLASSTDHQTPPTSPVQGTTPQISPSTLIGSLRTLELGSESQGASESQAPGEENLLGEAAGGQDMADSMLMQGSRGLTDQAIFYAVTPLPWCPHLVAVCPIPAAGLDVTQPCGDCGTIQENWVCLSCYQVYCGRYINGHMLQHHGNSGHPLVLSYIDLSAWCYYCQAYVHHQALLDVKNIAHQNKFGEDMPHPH
smiles,measurement,value
O=C(NCCCNC(=O)c1ccc[nH]c1=O)c1cc(-c2ccccc2)on1,outcome,inactive
